Source: PubChem BioAssay
Hits are enriched below; roughly 1.7% of the tested compounds scored in any of these assays.
aDG glyco up – activators of alpha-DG glycosylation, primary screen, uHTS, Pro5-aDG cells, AlphaScreen. alpha-DG glycosylation AlphaScreen (IIH6); 0% Pro5, 100% B10-LARGE cell signal. activation, % at 10 µM. actives 0.22% (n = 360,000). AID 624168, 2012;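 active = activation of at least 8% versus controls, or a plate z-score of at least 8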;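 also: Pro5 are CHO cells carrying HIG-tagged alpha-DG that lacks glycosylation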
ARNT TACC3 PPI – disruptors of ARNT/TACC3 protein interaction, primary screen, biochemical, AlphaScreen, single concentration; AlphaScreen His-ARNT PAS-B/GST-TACC3 binding, luminescence; TACC3 fragment carries E629A point mutation; inhibition, % at 9.99 µM; actives 0.66% (n = 390,000);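 active = mean inhibition of replicates at least 50% and at least half of replicates each reaching 50%; inconclusive = half or more replicates reach 50% but mean below 50%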;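 also: 0% = complete ARNT plus TACC3 wells and 100% = ARNT alone without TACC3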
Cardio protect – cardioprotection against H2O2-induced cell death, primary screen, uHTS, H9c2 cells, ATPLite luminescence | H9c2 cardiomyocytes, H2O2 injury protection, 2 h | protection from H2O2 cell death, % at 20 µM | actives 0.63% (n = 360,000) | AID 588492, 2011;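 active = compounds giving at least 50% protection of heart cells from peroxide-induced death in the single-dose screen, raw or plate-pattern-corrected value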;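 also: 0% = DMSO wells with peroxide and 100% = DMSO wells without peroxide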
N-glyco inh – increase of ERlucT glycosylation luciferase signal, primary screen, N-linked glycosylation inhibitor project, D54 ERlucT cells, luminescence, set 2. D54 ERlucT glycosylation luciferase reporter, 24 h; percent of 100 nM tunicamycin response. reporter increase, % at 12.5 µM. actives 0.23% (n = 360,000). AID 588692, 2011;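 active = mean luciferase reporter signal, scaled so untreated is 0 and the glycosylation-blocking control 100, at or above a set limit in every replicate; inconclusive = mean reaches the limit but not every replicate does; inactive = mean below the limit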;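 also: luciferase carries N-glycosylation sites so blocking glycosylation raises the light; 0% = median of neutral control wells and 100% = median of 100 nM tunicamycin wells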
Vif imaging – HIV Vif self-association inhibitors, primary screen, imaging, HEK293T, single point; HEK293T cells, Vif self-association by quenched fluorescence, 24 h; inhibition, % at 7.49 µM; actives 0.35% (n = 340,000); in the data active = inhibition above about 50%, passing the limit was not always enough; inconclusive = no clear call, values can overlap the other calls; inactive = below about 31%
* = called active by the depositor; i = inactive; ? = inconclusive; . = no result given; ! = not confirmed by another sample.

SMILES	aDG glyco up	ARNT TACC3 PPI	Cardio protect	N-glyco inh	Vif imaging
CNC(=O)c1c(NC(=O)c2ccc(S(=O)(=O)N3CCCCC3)cc2)sc2c1CCN(C(C)C)C2	-0.1	-7.6	-1.5	-2.0	2.1
Cc1nnc(NC(=O)c2oc3ccccc3c2C)s1	-0.1	-1.2	-7.6	0.9	-5.3
Cc1ccc(-c2nn(-c3ccccc3)cc2/C=N/NC(=O)c2ccncc2)o1	0.7	1.2	44.2	-1.2	1.9
O=C(Nc1ccccc1F)N[C@H]1CC[C@@H](CCNC(=O)C2CCC2)O[C@@H]1CO	.	-1.9	.	.	.
COc1cc(C(=O)Nc2ccc(C)cn2)ccc1OCC(=O)N1CCOCC1	0.1	2.6	-0.5	0.8	-11.7
COc1cc(-c2cc3nc(NCCOc4ccccc4)ccn3n2)cc(OC)c1OC	-0.2	.	92.2*	46.4*	.
O=C(NCC1CC1)NC(=O)c1c(F)cccc1Cl	-0.1	-2.9	5.1	2.0	50.5*
COc1ccc(C(C#N)N2N=C(C)CC2c2ccccc2)cc1OC (stereo not given)	0.0	-0.1	-7.0	1.9	54.3*
CNC(=O)N/N=C(\N)c1ccccn1	-0.2	44.0	6.6	-0.8	-4.2
CC(C)(C)S(=O)N1Cc2cc(C(=O)NCCCN3CCOCC3)nc(-c3cccc(C#CCC4CCCC4)c3)c2[C@@H]1CCO (stereo not given in full)	.	10.2	.	.	.
CCC(=O)N(C)C[C@@H]1Oc2ncc(C#Cc3ccncc3)cc2C(=O)N([C@@H](C)CO)C[C@H]1C	.	0.4	.	.	.
Cc1sc2nc[nH]c(=S)c2c1-c1ccccc1	0.1	28.1	65.7*	1.6	-2.5
C[C@@H]1CN([C@@H](C)CO)C(=O)c2cc(NS(=O)(=O)c3cccs3)ccc2O[C@@H]1CN(C)C	.	-7.8	.	.	.
C[C@H](CO)N1C[C@H](C)[C@@H](CN(C)S(=O)(=O)c2cccc(F)c2)Oc2ncc(-c3cccc(C(=O)N(C)C)c3)cc2C1=O	.	-13.0	.	.	.
C[C@H](CO)N1C[C@H](C)[C@@H](CN(C)C(=O)Nc2ccc3c(c2)OCO3)Oc2ccc(N(C)C)cc2C1=O	.	10.0*	.	.	.
CCCCC(=O)N/N=C/c1ccc(Sc2cccc3cccnc23)o1	1.2	54.2*	-17.4	-0.1	-15.7
Cc1ccc(NC(=O)CSc2nc3ccccc3c(=O)n2CCCN2CCCCC2)cc1C	8.3*	.	-6.5	-13.4	-2.1
CC(C)NC(=O)N(C)C[C@@H]1Oc2ccc(NC(=O)Cc3ccccc3)cc2C(=O)N([C@@H](C)CO)C[C@H]1C	.	-12.5	.	.	.
O=C(Nc1ccc2oc(-c3ccccc3F)nc2c1)c1ccc([N+](=O)[O-])o1	0.3	-4.0	58.1*	1.2	-11.5
CCOC(=O)c1ccc(NC(=O)c2nc[nH]c2C(=O)NCCCCNC(=O)c2[nH]cnc2C(=O)Nc2ccc(C(=O)OCC)cc2)cc1	-0.8	.	57.7*	1.7	2.1
COc1cccc(-c2nnc(NC(=O)c3ccc(S(=O)(=O)N4CCOCC4)cc3)o2)c1	0.6	34.6	14.8	1.3	-12.5
O=C(CN1C(=O)CSC1=O)N1CCc2ccccc2C1	0.2	29.6*	0.5	0.6	-2.6
C[C@@H]1CN([C@@H](C)CO)C(=O)c2cc(-c3ccccc3)cnc2O[C@@H]1CN(C)C	.	-4.6	.	.	.
COc1ccc2c(c1)c1ccc3c(c1n2C)C(=O)C=CC3=O	-0.3	7.3	-22.2	28.1*	.
COc1ccc2c(c1)C(=O)N1[C@H]3c4cc(C)ccc4OC[C@@H]3[C@H](c3ccccc3)[C@]1(C)C(=O)N2	0.0	1.4	-1.5	24.5	3.3
SMILES	aDG glyco up	ARNT TACC3 PPI	Cardio protect	N-glyco inh	Vif imaging
CC1CCN(CCCNC(=O)c2n[nH]c(=O)c3ccccc23)CC1	0.1	-2.1	72.0*	-2.5	.
O=c1[nH]c(SCCOc2ccccc2F)nc2ccccc12	-0.1	-3.1	12.1	0.2	-6.4
C[C@H](NC(=O)c1[nH]cnc1C(=O)Nc1ccc(CNC(=O)OC(C)(C)C)cc1)C(=O)OC(C)(C)C	-0.3	.	21.9	-7.1	-15.4
O=C(NCC1CC1)[C@H]1[C@H](CO)[C@H]2Cn3c(ccc(/C=C/c4ccccc4)c3=O)[C@@H]1N2C(=O)C1CC1	.	-27.5	.	.	.
COc1ccc(/C=N/NC(=O)c2cccnc2)cc1CN1CCc2cc(OC)c(OC)cc2C1C (stereo not given)	-0.1	5.4	28.6	-3.2	23.0
COc1cccc(CN(C)C(=O)C(Cc2ccccc2)NC(=O)c2ccccc2)c1OC (stereo not given)	-0.1	0.1	57.2*	-2.1	-7.4
CC(C)CN(C(=O)CSc1nn(-c2ccc(Cl)cc2)c(=S)s1)C1CCS(=O)(=O)C1 (stereo not given)	0.0	36.0*	-5.6	-3.7	4.9
O=S1(=O)N=C(N(CCO)/N=C/c2ccncc2)c2ccccc21	0.1	71.9*	-3.3	1.1	7.6
Nc1nnnn1CC(=O)N/N=C/c1cc([N+](=O)[O-])ccc1O	-0.2	66.9*	-2.3	2.4	2.7
Oc1ccc(CN2CCCCC2)c2cccnc12	-0.2	79.7*	14.7	-1.9	-9.8
N/C(=N\NC(=O)Nc1ccc(Cl)cc1)c1ccccn1	-0.1	65.9*	1.8	-0.4	-1.1
Cc1ccc(NS(=O)(=O)c2ccc(C(=O)NNC(=O)c3ccccc3O)cc2)cc1	0.2	24.0	63.6*	-3.3	-6.0
C[C@H](CO)N1C[C@H](C)[C@H](CN(C)Cc2ccc(Oc3ccccc3)cc2)Oc2c(NC(=O)Nc3cccc4ccccc34)cccc2C1=O	.	5.1	.	.	.
O=[N+]([O-])c1cc(S(=O)(=O)Nc2ccc(Cl)cc2)ccc1N/N=C/c1ccncc1	-0.4	-2.4	-8.5	-12.2	67.4*
O=C(NCC[C@H]1CC[C@H](NC(=O)C2CCCC2)[C@@H](CO)O1)c1cc(Cl)cc(Cl)c1	.	3.8	.	.	.
O=C(COC(=O)c1ccccc1O)Nc1cccnc1Cl	-0.3	-4.1	2.0	0.0	9.4
CCOC(=O)c1cc2c(c(-c3cccc(-c4cccc(OC)c4)c3)n1)[C@@H](CCO)N(S(=O)C(C)(C)C)C2 (stereo not given in full)	.	54.8*	.	.	.
Cc1ccc(-c2cc(C(=O)N/N=C/c3ccc([N+](=O)[O-])o3)c3ccccc3n2)o1	2.7	0.8	-19.7	0.8	12.4
COC(=O)c1ccc(SCC(=O)NC2CCCC2)c([N+](=O)[O-])c1	0.2	0.7	3.8	-0.8	?
